Reference: PubChem BioAssay
For part of these data: Measured potencies and affinities stand elsewhere. Active and inactive are the calls of the source.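 Rule for the calls, unless noted: active = calcium signal cut by more than 3 SD below the full-agonist control yet still positive, in both repeats and the earlier primary screen; inactive = the rest.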

Tests used:
[1] = system: TRPC4 beta (transient receptor potential cation channel C4), mouse; experiment: TRPC4 cation channel opening, retest – cell-based, Fluo4 calcium, HEK293 TRPC4beta/mu-opioid, duplicates, 10 µM, confirmation (AID 2426;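 active = fluorescence ratio normalized to control raised more than 50% in primary screen plus both repeat runs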); conditions: Fluo4 calcium fluorescence, at 10 µM; stronger effect = higher value
[2] = system: transient receptor potential cation channel C4 beta (TRPC4), mouse; experiment: TRPC4 cation channel opening, second retest – cell-based, second round, Fluo4, HEK293 TRPC4beta/mu-opioid, 1 µM, confirmation (AID 2461;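 active = primary screen active and over 50% activation in each of two duplicate runs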); conditions: Fluo4 calcium fluorescence, at 1 µM; stronger effect = higher value
[3] = system: TRPC4 (transient receptor potential cation channel C4 beta), mouse; experiment: potentiation of DAMGO EC20 TRPC4 response – cell-based, second round, Fluo-4, HEK293 TRPC4beta/mu-opioid, 1 µM, confirmation (AID 2554;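 active = primary screen hit whose fluorescence ratio, in both repeats, exceeds the weak agonist control mean by 3 SD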); conditions: DAMGO EC20, Fluo-4 calcium flux, at 1 µM; stronger effect = higher value
[4] = system: TRPC4 beta (transient receptor potential cation channel C4), mouse; experiment: potentiation of DAMGO EC20 TRPC4 response – cell-based, Fluo-4, HEK293 TRPC4beta/mu-opioid, confirmation (AID 2555;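 active = primary screen hit whose calcium fluorescence ratio, in both repeats, exceeds the weak agonist control mean by 3 SD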); conditions: DAMGO EC20, Fluo-4 calcium flux, at 10 µM; stronger effect = higher value
[5] = molecular target: Short transient receptor potential channel 4 (Mus musculus) (UniProt Q9QUQ5); experiment: blockers of DAMGO-evoked TRPC4 calcium flux – cell-based, Fluo4, HEK293 TRPC4beta/mu-opioid, confirmation (AID 2636); conditions: at 10 µM; stronger effect = higher value
Sequence of Short transient receptor potential channel 4 (Mus musculus) (Q9QUQ5 whole entry, looked up): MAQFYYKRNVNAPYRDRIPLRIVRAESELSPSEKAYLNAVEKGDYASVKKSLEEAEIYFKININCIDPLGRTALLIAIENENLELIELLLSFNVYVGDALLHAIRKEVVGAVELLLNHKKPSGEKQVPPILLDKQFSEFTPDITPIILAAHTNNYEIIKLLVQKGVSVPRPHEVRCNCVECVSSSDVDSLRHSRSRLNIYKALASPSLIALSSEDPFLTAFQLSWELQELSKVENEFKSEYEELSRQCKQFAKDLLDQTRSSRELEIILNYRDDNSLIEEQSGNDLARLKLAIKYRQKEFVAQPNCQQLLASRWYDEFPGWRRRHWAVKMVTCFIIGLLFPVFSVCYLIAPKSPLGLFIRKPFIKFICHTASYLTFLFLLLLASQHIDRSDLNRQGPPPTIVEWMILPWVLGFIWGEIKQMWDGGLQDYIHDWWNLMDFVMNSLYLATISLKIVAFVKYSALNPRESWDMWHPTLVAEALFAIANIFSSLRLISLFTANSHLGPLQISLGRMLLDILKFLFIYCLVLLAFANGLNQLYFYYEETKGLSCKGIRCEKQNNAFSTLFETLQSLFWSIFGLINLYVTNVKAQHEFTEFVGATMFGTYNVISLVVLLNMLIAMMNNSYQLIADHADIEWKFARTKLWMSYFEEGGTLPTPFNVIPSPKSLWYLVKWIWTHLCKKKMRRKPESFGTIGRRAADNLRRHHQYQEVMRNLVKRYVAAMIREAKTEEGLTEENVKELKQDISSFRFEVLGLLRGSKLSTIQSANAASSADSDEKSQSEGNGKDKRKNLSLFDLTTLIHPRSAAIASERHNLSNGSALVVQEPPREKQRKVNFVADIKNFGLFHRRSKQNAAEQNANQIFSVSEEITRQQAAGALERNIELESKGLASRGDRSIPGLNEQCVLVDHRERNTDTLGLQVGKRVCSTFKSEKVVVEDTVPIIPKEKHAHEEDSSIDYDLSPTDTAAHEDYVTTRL

[6] = molecular target: Short transient receptor potential channel 4 (Mus musculus) (UniProt Q9QUQ5); experiment: blockers of DAMGO-evoked TRPC4 calcium flux – cell-based, second round, Fluo4, HEK293 TRPC4beta/mu-opioid, 1 µM, confirmation (AID 2637;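 active = calcium signal ratio cut to more than 3 SD under the fully stimulated control mean yet still positive, in both repeats and the primary screen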); conditions: at 1 µM; stronger effect = higher value
[7] = molecular target: Short transient receptor potential channel 4 (Mus musculus) (UniProt Q9QUQ5); experiment: calcium entry via TRPC4 opening agents – cell-based, HEK293 TRPC4/mu-opioid, Fluo-4 calcium, dose response (AID 434937;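 active = primary screen activator hit with a dose response curve and TRPC4 channel activation at any tested dose; inactive = no activation, no dose response, or not a primary hit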)
[8] = molecular target: Short transient receptor potential channel 4 (Mus musculus) (UniProt Q9QUQ5); experiment: potentiation of DAMGO-evoked TRPC4 calcium signal – cell-based, HEK293 TRPC4/mu-opioid, Fluo-4 calcium, EC20 DAMGO, dose response (AID 434941;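 active = earlier screen potentiator hit that boosts the TRPC4 ion channel at some dose, with a dose response; inactive = no potentiation, no dose response, or not a prior hit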;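 note: calcium entry triggered by an EC20 dose of DAMGO at the co-expressed mu-opioid receptor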)
[9] = molecular target: Short transient receptor potential channel 4 (Mus musculus) (UniProt Q9QUQ5); experiment: block of DAMGO-driven TRPC4 calcium entry – cell-based, HEK293 TRPC4/mu-opioid, Fluo-4 calcium, dose response (AID 434942;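 active = primary screen inhibitor hit that blocks the TRPC4 channel at some tested dose, yielding a dose curve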)
[10] = molecular target: Short transient receptor potential channel 6 (Mus musculus) (UniProt Q61143); experiment: TRPC6 blockade by TRPC4 inhibitor hits – cell-based, HEK293, membrane potential dye, duplicate, selectivity assay for TRPC4 inhibitor project, confirmation (AID 434948;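 active = active in primary screen and both duplicates, each dropping signal beyond three positive-control SD with fluorescence still positive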); conditions: HEK293 TRPC6, membrane potential dye fluorescence, at 10 µM, stimulated with maximal-effect acetylcholine; stronger effect = higher value
Sequence of Short transient receptor potential channel 6 (Mus musculus) (Q61143 whole entry, looked up): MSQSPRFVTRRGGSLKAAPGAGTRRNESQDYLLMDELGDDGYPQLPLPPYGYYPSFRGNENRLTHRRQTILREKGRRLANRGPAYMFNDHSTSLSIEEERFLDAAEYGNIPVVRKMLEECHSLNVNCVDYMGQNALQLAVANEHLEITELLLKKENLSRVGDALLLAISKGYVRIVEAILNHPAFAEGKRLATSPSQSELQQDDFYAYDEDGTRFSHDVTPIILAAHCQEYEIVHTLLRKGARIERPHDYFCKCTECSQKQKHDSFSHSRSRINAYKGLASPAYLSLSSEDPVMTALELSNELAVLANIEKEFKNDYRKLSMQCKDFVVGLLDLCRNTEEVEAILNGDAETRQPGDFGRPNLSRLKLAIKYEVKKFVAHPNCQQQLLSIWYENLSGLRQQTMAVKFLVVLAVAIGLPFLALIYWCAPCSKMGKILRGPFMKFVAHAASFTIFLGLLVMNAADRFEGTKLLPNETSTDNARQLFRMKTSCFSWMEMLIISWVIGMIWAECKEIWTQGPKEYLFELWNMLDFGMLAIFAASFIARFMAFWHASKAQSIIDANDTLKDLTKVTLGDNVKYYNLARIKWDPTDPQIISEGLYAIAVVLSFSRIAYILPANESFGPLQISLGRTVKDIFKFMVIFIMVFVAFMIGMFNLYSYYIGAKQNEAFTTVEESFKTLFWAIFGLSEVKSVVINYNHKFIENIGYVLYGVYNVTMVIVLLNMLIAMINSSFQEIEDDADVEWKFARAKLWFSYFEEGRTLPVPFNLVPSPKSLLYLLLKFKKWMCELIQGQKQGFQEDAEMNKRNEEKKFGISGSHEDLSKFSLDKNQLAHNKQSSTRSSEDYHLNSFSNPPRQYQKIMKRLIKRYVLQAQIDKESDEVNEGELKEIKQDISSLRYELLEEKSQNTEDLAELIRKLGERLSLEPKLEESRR

[11] = molecular target: Short transient receptor potential channel 6 (Mus musculus) (UniProt Q61143); experiment: TRPC6 opening by TRPC4 activator hits – cell-based, HEK293, membrane potential dye, duplicate, selectivity assay for TRPC4 activator project, confirmation (AID 434950;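 active = membrane potential signal rise above negative control mean plus 3 SD in both duplicates, also active in the earlier TRPC4 screen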); conditions: HEK293 TRPC6, membrane potential fluorescence, at 10 µM; activation: stronger effect = higher value; outcome: activation
[12] = molecular target: Short transient receptor potential channel 6 (Mus musculus) (UniProt Q61143); experiment: positive modulators of mouse TRPC6 channel – HEK293 cells, membrane potential dye, duplicate, selectivity assay for TRPC4 potentiator project, confirmation (AID 434952;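 active = compound raising the membrane signal above positive-control mean plus 3 SD in both repeats, and a primary screen hit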); conditions: HEK293 TRPC6, membrane potential dye fluorescence, at 10 µM, maximal acetylcholine added after compound; stronger effect = higher value
[13] = molecular target: Short transient receptor potential channel 4 (Mus musculus) (UniProt Q9QUQ5); experiment: calcium flux activators in TRPC4/5HT1a cells, counter-screen for TRPC4 activator project, cell-based, second counter screen, HEK293 TRPC4/5HT1a, Fluo-4 (AID 434977;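 active = calcium signal rise above buffer-control mean plus 5 SD in both duplicates, and also a hit in the primary screen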); conditions: Fluo-4 calcium flux, at 10 µM; stronger effect = higher value
[14] = serotonin-gated TRPC4 signal block – cell-based, second counter screen, HEK293 TRPC4/5HT1a, Fluo-4, counter-screen for TRPC4 inhibitor project, confirmation (AID 434978;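 active = primary screen active whose calcium signal fell more than 3 SD beyond the full-serotonin control mean in both duplicate plates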;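 note: serotonin given first at submaximal then at maximal dose after compound preincubation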); conditions: Fluo-4 calcium flux, at 10 µM, serotonin added to trigger calcium flux; stronger effect = higher value
[15] = system: TRPC4 (mouse), co-expressed with 5HT1a in HEK293; experiment: enhancement of serotonin-evoked TRPC4 response – cell-based, second counter screen, HEK293 TRPC4/5HT1a, Fluo-4, counter-screen for TRPC4 potentiator project, confirmation (AID 434979;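 active = signal rise over 3 SD above mean of control wells given weak agonist, in both repeats and first screen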); conditions: Fluo-4 calcium flux, at 10 µM, serotonin added at its EC20 dose; stronger effect = higher value
[16] = nonspecific calcium rise without TRPC4 – cell-based, HEK293 mu-opioid receptor line, counter-screen for TRPC4 activator project, confirmation (AID 449723;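 active = hit in primary screen, with calcium signal over 5 SD above buffer well mean in both duplicates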;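 note: counter screen cells carry the mu-opioid receptor alone and lack TRPC4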); conditions: HEK293 mu-opioid cells, Fluo-4 calcium fluorescence, at 10 µM; stronger effect = higher value
[17] = nonspecific potentiation of DAMGO calcium response – cell-based, HEK293 mu-opioid receptor line, counter-screen for TRPC4 allosteric potentiator project, confirmation (AID 449724;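 active = calcium signal rise more than 3 SD above the low-dose agonist control mean, in both duplicate plates and the primary screen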); conditions: HEK293 mu-opioid receptor cells, Fluo-4 calcium flux, at 10 µM, compound added before EC20 DAMGO stimulus; stronger effect = higher value

CCN1C(=O)/C(=C\N2CCCc3ccccc32)SC1=S
inactive: outcome [1] | outcome [2] | outcome [3] | outcome [4] | outcome [5] | outcome [6] | outcome [7] | outcome [8] | outcome [9] | outcome [10] | outcome [11] | outcome [12] | outcome [13] | outcome [14] | outcome [15] | outcome [16] | outcome [17]

O=C(COc1coc(CN2CCN(c3ccccc3F)CC2)cc1=O)Nc1ccccc1
inactive: outcome [1] | outcome [2] | outcome [3] | outcome [4] | outcome [5] | outcome [6] | outcome [7] | outcome [8] | outcome [9] | outcome [10] | outcome [11] | outcome [12] | outcome [13] | outcome [14] | outcome [15] | outcome [16] | outcome [17]

Cc1oc(-c2ccc(Cl)cc2)nc1CN1CCC(C(=O)N2CCc3ccccc3C2)CC1
inactive: outcome [1] | outcome [2] | outcome [3] | outcome [5] | outcome [6] | outcome [7] | outcome [8] | outcome [9] | outcome [10] | outcome [11] | outcome [12] | outcome [13] | outcome [14] | outcome [16] | outcome [17]
active: potentiation [4] 16% | potentiation [15] 10.2%

O=C(COC(=O)c1ccccc1C(=O)N1CCN(c2ccccc2)CC1)Nc1ccc(F)cc1
inactive: outcome [1] | outcome [2] | outcome [3] | outcome [5] | outcome [6] | outcome [7] | outcome [8] | outcome [9] | outcome [10] | outcome [11] | outcome [12] | outcome [13] | outcome [14] | outcome [16] | outcome [17]
active: potentiation [4] 16% | potentiation [15] 50.1%

Oc1ccc(-c2[nH]ncc2-c2ccc(Br)cc2)c(O)c1
inactive: outcome [1] | outcome [2] | outcome [3] | outcome [4] | outcome [5] | outcome [6] | outcome [7] | outcome [8] | outcome [9] | outcome [10] | outcome [11] | outcome [12] | outcome [13] | outcome [14] | outcome [15] | outcome [16] | outcome [17]

O=c1[nH][nH]c(-c2ccccc2)c1C=Nc1ccc(F)cc1F
inactive: outcome [1] | outcome [2] | outcome [3] | outcome [5] | outcome [6] | outcome [7] | outcome [8] | outcome [9] | outcome [10] | outcome [11] | outcome [12] | outcome [13] | outcome [14] | outcome [16] | outcome [17]
active: potentiation [4] 119% | potentiation [15] 86%

CN1CCN(CCCNC(=O)CN2C(=O)COc3ccccc32)CC1
inactive: outcome [1] | outcome [2] | outcome [3] | outcome [4] | outcome [6] | outcome [7] | outcome [8] | outcome [9] | outcome [10] | outcome [11] | outcome [12] | outcome [13] | outcome [14] | outcome [15] | outcome [16] | outcome [17]
active: inhibition [5] 77%

CCN1CCN(C(=O)c2cc(-c3ccc(Cl)s3)nc3ccccc23)CC1
active: potentiation [4] 148% | potentiation [15] 37%
inactive: outcome [1] | outcome [2] | outcome [3] | outcome [5] | outcome [6] | outcome [7] | outcome [8] | outcome [9] | outcome [10] | outcome [11] | outcome [12] | outcome [13] | outcome [14] | outcome [16] | outcome [17]

CC1CN(c2nc3c(c(=O)n(Cc4ccc(Cl)c(Cl)c4)c(=O)n3C)n2C)CC(C)O1 (stereo not drawn)
active: potentiation [4] 13% | potentiation [15] 26.4%
inactive: outcome [1] | outcome [2] | outcome [3] | outcome [5] | outcome [6] | outcome [7] | outcome [8] | outcome [9] | outcome [10] | outcome [11] | outcome [12] | outcome [13] | outcome [14] | outcome [16] | outcome [17]
